From article PMC7862700, “An all-to-all approach to the identification of sequence-specific readers for epigenetic DNA modifications on cytosine”

What was measured:
Test in all cases: DAPPL (digital affinity profiling via proximity ligation, sequencing); 10 mM Tris-HCl pH 7.5, 50 mM NaCl, 1 mM DTT, 4% glycerol, room temperature, 30 min; GST-TFs on glutathione beads, 16-mer random dsDNA library, 0.1% formaldehyde crosslink after washing; high values mean tight binding
Conditions in all cases: protein: recombinant; tags: N-terminal GST; dsDNA, one strand shown
FLI1 = biological target: T1, FLI1 (Homo sapiens, UniProt Q01543 1-452)
T1 sequence: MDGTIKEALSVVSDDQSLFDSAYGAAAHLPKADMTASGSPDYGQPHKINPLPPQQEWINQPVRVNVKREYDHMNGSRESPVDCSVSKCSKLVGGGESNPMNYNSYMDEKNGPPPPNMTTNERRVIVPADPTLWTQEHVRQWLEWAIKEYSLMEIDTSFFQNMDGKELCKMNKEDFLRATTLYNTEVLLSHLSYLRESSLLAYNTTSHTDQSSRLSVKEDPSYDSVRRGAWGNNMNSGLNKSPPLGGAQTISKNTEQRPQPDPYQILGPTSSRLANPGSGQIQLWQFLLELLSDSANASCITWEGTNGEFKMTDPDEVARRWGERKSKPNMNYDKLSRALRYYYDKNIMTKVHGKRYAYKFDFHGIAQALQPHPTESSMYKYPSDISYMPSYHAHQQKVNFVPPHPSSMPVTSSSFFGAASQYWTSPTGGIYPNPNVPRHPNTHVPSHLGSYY
In short: (§1)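 Human transcription factors were made in yeast as GST fusions, captured on glutathione beads and barcoded with DNA. With a tag-only sample included, the pool was incubated with 200 nmole of a random double-stranded 16-mer DNA library in Tris/NaCl/DTT/glycerol buffer at room temperature for 30 min, then crosslinked with 0.1% formaldehyde after washing, ligated by proximity, amplified and sequenced. For binding signal, each hexamer's read frequency for a factor is divided by its frequency for the tag-only sample.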

ELK1 = biological target: T2, ELK1 (Homo sapiens, UniProt P19419 1-428)
T2 sequence: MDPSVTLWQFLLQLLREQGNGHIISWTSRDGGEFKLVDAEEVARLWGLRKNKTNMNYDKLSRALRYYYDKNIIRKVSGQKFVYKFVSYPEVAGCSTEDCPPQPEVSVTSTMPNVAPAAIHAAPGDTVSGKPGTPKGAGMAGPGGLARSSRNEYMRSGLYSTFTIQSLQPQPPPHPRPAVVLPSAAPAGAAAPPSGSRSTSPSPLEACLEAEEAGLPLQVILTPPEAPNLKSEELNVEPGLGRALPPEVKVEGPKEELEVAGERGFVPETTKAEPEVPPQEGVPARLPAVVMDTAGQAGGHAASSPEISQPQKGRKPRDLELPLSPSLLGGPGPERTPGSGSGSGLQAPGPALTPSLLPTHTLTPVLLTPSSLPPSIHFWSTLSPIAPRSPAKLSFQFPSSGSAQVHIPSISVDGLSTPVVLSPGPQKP
In short: as §1

GABPA = biological target: T3, GABPA (Homo sapiens, UniProt Q06546 1-454)
T3 sequence: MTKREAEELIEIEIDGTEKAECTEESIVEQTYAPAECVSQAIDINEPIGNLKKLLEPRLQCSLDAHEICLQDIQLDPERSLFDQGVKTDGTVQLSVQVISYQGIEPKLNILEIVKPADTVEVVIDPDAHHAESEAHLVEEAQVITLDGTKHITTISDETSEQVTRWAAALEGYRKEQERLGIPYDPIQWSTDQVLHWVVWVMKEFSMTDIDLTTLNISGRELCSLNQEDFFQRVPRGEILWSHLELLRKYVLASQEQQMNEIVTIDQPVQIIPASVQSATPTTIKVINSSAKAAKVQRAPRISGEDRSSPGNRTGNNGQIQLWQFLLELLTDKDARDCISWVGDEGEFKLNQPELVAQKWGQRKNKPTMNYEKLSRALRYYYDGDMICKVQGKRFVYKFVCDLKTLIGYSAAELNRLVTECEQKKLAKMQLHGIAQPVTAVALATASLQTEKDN
In short: as §1

ERG = biological target: T4, ERG (Homo sapiens, UniProt P11308 1-479)
T4 sequence: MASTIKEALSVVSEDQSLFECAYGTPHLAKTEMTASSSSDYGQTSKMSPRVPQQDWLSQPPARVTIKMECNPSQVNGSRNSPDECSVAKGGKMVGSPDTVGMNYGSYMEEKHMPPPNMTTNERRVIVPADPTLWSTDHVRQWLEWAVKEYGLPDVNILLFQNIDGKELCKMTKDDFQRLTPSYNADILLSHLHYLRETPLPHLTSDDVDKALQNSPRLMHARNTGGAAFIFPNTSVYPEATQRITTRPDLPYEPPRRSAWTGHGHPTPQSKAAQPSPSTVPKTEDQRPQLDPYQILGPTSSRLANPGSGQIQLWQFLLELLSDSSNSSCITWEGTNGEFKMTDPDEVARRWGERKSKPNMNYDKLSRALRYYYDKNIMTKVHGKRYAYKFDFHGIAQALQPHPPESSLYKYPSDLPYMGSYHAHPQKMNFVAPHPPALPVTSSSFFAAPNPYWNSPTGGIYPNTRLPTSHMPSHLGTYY
In short: as §1

ELF1 = ELF1 (Homo sapiens, UniProt P32519 1-619)
In short: as §1

EHF = biological target: T5, EHF (Homo sapiens, UniProt Q9NZC4 1-300)
T5 sequence: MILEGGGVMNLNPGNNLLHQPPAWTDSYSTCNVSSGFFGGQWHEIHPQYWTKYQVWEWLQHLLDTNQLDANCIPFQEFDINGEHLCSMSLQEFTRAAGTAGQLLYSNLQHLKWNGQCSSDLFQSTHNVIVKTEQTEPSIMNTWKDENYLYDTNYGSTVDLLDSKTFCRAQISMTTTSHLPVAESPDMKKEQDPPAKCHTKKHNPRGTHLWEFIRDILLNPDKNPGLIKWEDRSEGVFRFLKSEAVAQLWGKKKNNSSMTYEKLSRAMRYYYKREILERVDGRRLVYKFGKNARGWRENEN
In short: as §1

SPI1 = SPI1 (Homo sapiens, UniProt P17947 1-270)
In short: as §1

SPIB = SPIB (Homo sapiens, UniProt Q01892 1-262)
In short: as §1

ELK3 = biological target: T6, ELK3 (Homo sapiens, UniProt P41970 1-407)
T6 sequence: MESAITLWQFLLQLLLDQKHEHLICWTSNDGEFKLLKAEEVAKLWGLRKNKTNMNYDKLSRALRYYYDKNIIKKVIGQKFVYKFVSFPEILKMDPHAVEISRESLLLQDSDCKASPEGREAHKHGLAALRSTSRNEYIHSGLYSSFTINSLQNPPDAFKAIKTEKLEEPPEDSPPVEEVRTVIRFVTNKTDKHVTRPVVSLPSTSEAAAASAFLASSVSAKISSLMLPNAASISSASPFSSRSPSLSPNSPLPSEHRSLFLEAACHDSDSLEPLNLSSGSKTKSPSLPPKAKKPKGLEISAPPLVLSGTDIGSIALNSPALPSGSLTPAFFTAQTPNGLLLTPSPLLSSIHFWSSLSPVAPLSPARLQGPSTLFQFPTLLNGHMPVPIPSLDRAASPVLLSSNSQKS
In short: as §1

Chain of ELF1 (P32519 whole entry): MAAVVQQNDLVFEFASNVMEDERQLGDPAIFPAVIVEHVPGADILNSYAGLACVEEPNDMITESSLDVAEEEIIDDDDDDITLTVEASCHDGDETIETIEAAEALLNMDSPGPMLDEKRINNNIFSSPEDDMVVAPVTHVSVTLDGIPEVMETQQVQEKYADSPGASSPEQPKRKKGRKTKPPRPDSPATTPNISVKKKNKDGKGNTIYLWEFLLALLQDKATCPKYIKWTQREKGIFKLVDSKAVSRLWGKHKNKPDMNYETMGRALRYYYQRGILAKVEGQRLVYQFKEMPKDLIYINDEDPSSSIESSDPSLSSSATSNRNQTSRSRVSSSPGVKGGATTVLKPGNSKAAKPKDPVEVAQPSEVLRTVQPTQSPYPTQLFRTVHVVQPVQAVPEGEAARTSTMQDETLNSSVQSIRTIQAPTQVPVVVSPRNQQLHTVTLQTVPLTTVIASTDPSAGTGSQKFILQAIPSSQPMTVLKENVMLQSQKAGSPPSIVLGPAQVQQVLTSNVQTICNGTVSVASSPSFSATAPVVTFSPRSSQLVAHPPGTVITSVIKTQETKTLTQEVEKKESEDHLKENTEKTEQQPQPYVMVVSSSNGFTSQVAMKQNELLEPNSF
Chain of SPIB (Q01892 whole entry): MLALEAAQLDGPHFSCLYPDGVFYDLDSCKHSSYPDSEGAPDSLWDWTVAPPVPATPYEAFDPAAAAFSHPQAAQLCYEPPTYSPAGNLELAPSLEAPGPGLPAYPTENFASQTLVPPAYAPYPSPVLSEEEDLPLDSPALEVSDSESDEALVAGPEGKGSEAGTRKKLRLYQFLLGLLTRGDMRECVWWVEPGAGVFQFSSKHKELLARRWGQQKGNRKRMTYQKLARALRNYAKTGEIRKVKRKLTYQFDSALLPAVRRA

Sequence	binding signal (FLI1)	binding signal (ELK1)	binding signal (GABPA)	binding signal (ERG)	binding signal (ELF1)	binding signal (EHF)	binding signal (SPI1)	binding signal (SPIB)	binding signal (ELK3)
GTTTCC	2.66 fold enrichment (6-mer frequency, TF over GST control)	2.9 fold enrichment (6-mer frequency, TF over GST control)	2.56 fold enrichment (6-mer frequency, TF over GST control)	3.43 fold enrichment (6-mer frequency, TF over GST control)	2.58 fold enrichment (6-mer frequency, TF over GST control)	2.77 fold enrichment (6-mer frequency, TF over GST control)	2.67 fold enrichment (6-mer frequency, TF over GST control)	2.84 fold enrichment (6-mer frequency, TF over GST control)	2.9 fold enrichment (6-mer frequency, TF over GST control)
TGACCC	1.34 fold enrichment (6-mer frequency, TF over GST control)	1.29 fold enrichment (6-mer frequency, TF over GST control)	1.38 fold enrichment (6-mer frequency, TF over GST control)	1.4 fold enrichment (6-mer frequency, TF over GST control)	1.43 fold enrichment (6-mer frequency, TF over GST control)	1.51 fold enrichment (6-mer frequency, TF over GST control)	1.26 fold enrichment (6-mer frequency, TF over GST control)	1.3 fold enrichment (6-mer frequency, TF over GST control)	1.4 fold enrichment (6-mer frequency, TF over GST control)
TAGCCT	1.27 fold enrichment (6-mer frequency, TF over GST control)	1.21 fold enrichment (6-mer frequency, TF over GST control)	1.18 fold enrichment (6-mer frequency, TF over GST control)	1.23 fold enrichment (6-mer frequency, TF over GST control)	1.28 fold enrichment (6-mer frequency, TF over GST control)	1.26 fold enrichment (6-mer frequency, TF over GST control)	1.23 fold enrichment (6-mer frequency, TF over GST control)	1.2 fold enrichment (6-mer frequency, TF over GST control)	1.14 fold enrichment (6-mer frequency, TF over GST control)
CAATCC	1.17 fold enrichment (6-mer frequency, TF over GST control)	1.19 fold enrichment (6-mer frequency, TF over GST control)	1.26 fold enrichment (6-mer frequency, TF over GST control)	1.24 fold enrichment (6-mer frequency, TF over GST control)	1.22 fold enrichment (6-mer frequency, TF over GST control)	1.07 fold enrichment (6-mer frequency, TF over GST control)	1.12 fold enrichment (6-mer frequency, TF over GST control)	1.2 fold enrichment (6-mer frequency, TF over GST control)	1.08 fold enrichment (6-mer frequency, TF over GST control)
TCGTTT	1.13 fold enrichment (6-mer frequency, TF over GST control)	1.21 fold enrichment (6-mer frequency, TF over GST control)	1.28 fold enrichment (6-mer frequency, TF over GST control)	1.15 fold enrichment (6-mer frequency, TF over GST control)	1.15 fold enrichment (6-mer frequency, TF over GST control)	1.22 fold enrichment (6-mer frequency, TF over GST control)	1.2 fold enrichment (6-mer frequency, TF over GST control)	1.18 fold enrichment (6-mer frequency, TF over GST control)	1.05 fold enrichment (6-mer frequency, TF over GST control)
TATTAC	1.24 fold enrichment (6-mer frequency, TF over GST control)	1.2 fold enrichment (6-mer frequency, TF over GST control)	1.09 fold enrichment (6-mer frequency, TF over GST control)	1.16 fold enrichment (6-mer frequency, TF over GST control)	1.19 fold enrichment (6-mer frequency, TF over GST control)	1.19 fold enrichment (6-mer frequency, TF over GST control)	1.12 fold enrichment (6-mer frequency, TF over GST control)	1.21 fold enrichment (6-mer frequency, TF over GST control)	1.16 fold enrichment (6-mer frequency, TF over GST control)
TTAAAA	1.19 fold enrichment (6-mer frequency, TF over GST control)	1.15 fold enrichment (6-mer frequency, TF over GST control)	1.19 fold enrichment (6-mer frequency, TF over GST control)	1.15 fold enrichment (6-mer frequency, TF over GST control)	1.22 fold enrichment (6-mer frequency, TF over GST control)	1.16 fold enrichment (6-mer frequency, TF over GST control)	1.33 fold enrichment (6-mer frequency, TF over GST control)	1.23 fold enrichment (6-mer frequency, TF over GST control)	1.22 fold enrichment (6-mer frequency, TF over GST control)
TTTGAT	1.37 fold enrichment (6-mer frequency, TF over GST control)	1.36 fold enrichment (6-mer frequency, TF over GST control)	1.26 fold enrichment (6-mer frequency, TF over GST control)	1.3 fold enrichment (6-mer frequency, TF over GST control)	1.23 fold enrichment (6-mer frequency, TF over GST control)	1.25 fold enrichment (6-mer frequency, TF over GST control)	1.22 fold enrichment (6-mer frequency, TF over GST control)	1.31 fold enrichment (6-mer frequency, TF over GST control)	1.12 fold enrichment (6-mer frequency, TF over GST control)
